MmCpn inh: Inhibitors of TCP-1 ring complex (TRiC) of Methanococcus maripaludis (MmCpn): qHTS | Chaperonin Mm-Cpn (Methanococcus maripaludis) | purified Mm-Cpn ATPase, ADP Transcreener TR-FRET | Potency, µM (titrated, usually from 76.9 µM), actives largely listed as inhibitors | 330,000 tested, 0.031% active | AID 504842, 2011; active = well fitted inhibition curve with a large enough effect; inconclusive = small, poorly fitted or top-dose-only effect; also: nearly all actives have a fitted effect of over 80% in size
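Purified archaeal chaperonin (25 nM final) was preincubated with compound for 10 min at 37°C, then ATP (10 uM final) was added for 30 min at 37°C in Tris pH 7.4/KCl/MgCl2/DTT buffer. ADP was quantified by HTRF Transcreener TR-FRET.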
DRD3 agonist: qHTS of D3 Dopamine Receptor Agonist: qHTS; D3R DiscoveRx beta-arrestin cells, luminescence, 90 min; D(3) dopamine receptor (Homo sapiens), P35462; 410,000 tested, 0.58% active; max activation, %; in the data active = max activation above about 30%
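Cells at 1500/well, incubated overnight, then treated with pinned compounds (dopamine as control) for 90 min at 37 degrees C. DiscoveRx reagent added for 30 - 60 minutes at room temperature; luminescence read.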
TSG101-PTAP inh: qHTS Assay for Iinhibitors of HIV-1 Budding by Blocking the Interaction of PTAP/TSG101 | Tumor susceptibility gene 101 protein (Homo sapiens), Q99816 | Fluorescence polarization, FITC-PTAP peptide / Tsg101 binding | Potency, µM (top dose mostly 115 µM), actives largely listed as inhibitors | 340,000 tested, under 10 active; active = well fitted inhibition curve with a large enough effect in the main read-out, with a control signal flat, not every such curve was filed as active; inconclusive = small, poorly fitted or top-dose-only effect, or effect the other way, or a change in a side signal; inactive = no such curve, though single readings can be large or run the other way
Target sequence (Q99816 whole entry, looked up): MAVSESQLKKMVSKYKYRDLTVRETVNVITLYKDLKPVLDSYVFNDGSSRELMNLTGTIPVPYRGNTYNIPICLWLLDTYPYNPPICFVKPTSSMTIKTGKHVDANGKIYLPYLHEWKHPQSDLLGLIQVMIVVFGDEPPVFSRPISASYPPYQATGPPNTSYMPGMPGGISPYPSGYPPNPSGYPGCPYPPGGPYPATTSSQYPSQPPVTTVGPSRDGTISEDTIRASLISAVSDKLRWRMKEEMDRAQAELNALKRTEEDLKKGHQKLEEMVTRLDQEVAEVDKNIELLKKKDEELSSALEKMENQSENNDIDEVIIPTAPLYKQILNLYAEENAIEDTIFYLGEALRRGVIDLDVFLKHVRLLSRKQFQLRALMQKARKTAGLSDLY
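Fluorescence polarization binding of Tsg101 binding domain (10 uM final) to FITC-labeled PTAP peptide (50 nM final) in HEPES pH 7.5 buffer with NaCl, Tween 20, EDTA, TCEP. Compounds added before peptide; binding 20 min at RT.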
Rango-impB inh: qHTS Assay for Inhibitors of Rango (Ran-regulated importin-beta cargo) - Importin beta complex formation; Rango CFP/YFP FRET sensor + importin beta, 45 min; Potency, µM (top dose mostly 92.2 µM); 340,000 tested, 0.031% active; also: nearly all actives have a fitted effect of over 15% in size
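Inhibition scored from the CFP 486 nm/YFP 530 nm FRET ratio 45 min after adding 0.125 microM importin beta to 50 nM Rango biosensor preincubated 5 min with compound (room temperature, PBS with DTT, Tween-20, BSA). No-importin wells as positive control.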
Rango release inh: qHTS Assay for Inhibitors of RanGTP induced Rango (Ran-regulated importin-beta cargo) - Importin beta complex dissociation; Snurportin-1 (Homo sapiens) + GTP-binding nuclear protein Ran (Homo sapiens) + Importin …; Biochemical FRET Rango-importin beta, RanGTP-induced dissociation; Potency, µM (doses to about 46.1 µM); 340,000 tested, 0.071% active; AID 540253, 2011; also: nearly all actives have a fitted effect of over 45% in size
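Compounds sat 5 min at room temperature with 0.1 uM Rango biosensor plus 0.25 uM importin beta, then FRET pre-read. RanGTP-RCC1 (0.6 uM Ran, 2mM GTP, 0.2 uM RCC1) added for 45 min, and the CFP/YFP post-read measured blocked complex dissociation.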
DRD3 antagonist: qHTS of D3 Dopamine Receptor Antagonist: qHTS. D3R cells, DiscoveRx beta-arrestin luminescence, antagonist mode; hits give low values. max response, negative = inhibition, %. D(3) dopamine receptor (Homo sapiens), P35462. 360,000 tested, 2.5% active; in the data active = max response below about -50%; inconclusive = no clear call, values can overlap the other calls
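Cells plated overnight at 1500 cells/well, then exposed to library compounds with dopamine controls for 90 minutes at 37 degrees C. DiscoveRx reagent added for 30–60 minutes at room temperature; luminescence read, quantitative HTS format.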
Numbers stand for hits; . = inactive; ? = inconclusive; / = not tested or not shown; ! = not confirmed by another sample. Sampled rows, rich in hits. Any-hit rate of the full collection: about 2.9%. Unless noted, calls follow the shape of the full dose curve.

SMILES	MmCpn inh	DRD3 agonist	TSG101-PTAP inh	Rango-impB inh	Rango release inh	DRD3 antagonist
CCN(CC)c1ccc(/C=N/NC(=O)c2cccc(N3CCCC3=O)c2)cc1	.	.	.	?	10.3µM	.
COc1ccc(NC(=O)C2CCC(C)(C(=O)O)C2(C)C)cc1 (stereo not given)	/	.	.	?	.	-54.8
CCC(=O)n1nc(-c2ccc(Cl)cc2)nc1NCc1ccccc1	.	.	.	.	.	.
CCOC(=O)c1cnc(-n2nc(C)cc2C)nc1NCc1ccccc1	.	.	.	.	.	.
Cc1ccc(CNC(=O)c2ccc(N3CCC4(CC3)CC(c3ccccc3)=NO4)c(NC(=O)c3ccccc3)c2)cc1	.	.	.	.	.	.
CCc1nnc(NC(=O)c2cc(=O)c3cc(C)ccc3o2)s1	/	.	/	/	/	/
Cc1c(NC(=O)Cn2[nH]c(=O)c3ccccc3c2=O)c(=O)n(-c2ccccc2)n1C	.	.	.	.	.	-52.1
Cc1ccc(S/C=C\C(=O)c2ccccc2)cc1	.	.	.	.	.	-53
Cc1c(NC(=O)CN2C(=O)c3ccccc3S2(=O)=O)c(=O)n(-c2ccccc2)n1C	.	.	.	.	.	-54.9
O=C(NCc1ccccc1)c1nn(-c2ccccc2)nc1CO	/	.	/	/	/	/
CCOc1ccccc1N1CCN(Cc2ccco2)CC1	.	.	.	.	.	.
COc1ccc(S(=O)(=O)NCCCO)cc1-c1nnc2c3ccccc3c(C)nn12	/	.	/	/	/	/
Fc1ccc(CN2CCSCC2)cc1Br	.	.	.	.	.	-61.3
O=C(Cn1cncn1)c1ccc(Cl)cc1	.	.	.	.	.	-80
CC(C)(C)n1nnnc1C(c1ccnc2ccccc12)N1CCN(C/C=C/c2ccccc2)CC1 (stereo not given)	/	.	/	/	/	.
COc1cc(NC(=O)CCCn2c(=S)[nH]c3ccccc3c2=O)cc(OC)c1OC	.	.	.	.	.	.
CCOC(=O)C1CCCN(CCCc2ccccc2)C1 (stereo not given)	.	.	.	.	.	-65.3
CCOC(=O)N1CCC(NCCNC(=O)c2cccs2)CC1	?	.	.	.	.	-77.2
Cn1cc(CN2CCC(C(=O)NC(c3ccc(F)cc3)c3ccc4ccccc4n3)CC2)c2ccccc21 (stereo not given)	/	.	/	/	/	-58
Fc1ccccc1N1CCN(Cc2nc(-c3ccccc3)no2)CC1	.	.	.	.	.	?
Cc1cc(C2CCCCC2)n(O)c(=O)c1	.	46!	.	.	.	.
CCCCN(CC)CCNC(=O)c1cc2c(=O)oc3ccc(C)cc3c2s1	/	.	/	/	/	/
CCCNC(=S)NC1CC2CCCC(C1)N2Cc1ccc(F)cc1 (stereo not given)	.	.	.	?	.	-101
Cc1c(C2=CCN(S(=O)(=O)c3ccc(Cl)cc3)CC2)c2ccccc2n1CC(=O)N1CCCC1	/	.	/	/	/	/
CC(C)c1nc(SCC(=O)c2c[nH]c3ccccc23)n[nH]1	.	.	.	.	.	-60.6
SMILES	MmCpn inh	DRD3 agonist	TSG101-PTAP inh	Rango-impB inh	Rango release inh	DRD3 antagonist
COc1ccc(C(=O)Nc2cccc(-c3cn4ccsc4n3)c2)cc1OC	/	.	/	/	/	/
NCCNCCNCCN	.	36.0!	.	.	.	.
CCOc1ccc(CNC(=O)C2Cc3cc(S(=O)(=O)N4CCCCCC4)ccc3N2C(C)=O)cc1 (stereo not given)	/	.	/	/	/	/
COc1ccccc1Cc1nc2ccccc2nc1SCC(=O)Nc1cc(Cl)ccc1OC	/	.	/	/	/	/
Cc1cccc(OCC(=O)NCC(=O)N/N=C/c2cc(Br)cc(Br)c2O)c1	.	.	.	?	?	-81
CCOc1ccccc1N1CCN(Cc2ccc(OC)c(OC)c2OC)CC1	.	.	/	.	.	-141
Fc1ccccc1N1CCN(CCCNc2ccc3nncn3n2)CC1	.	46	.	.	.	-61
O=C(NC1CC2CCCC(C1)N2S(=O)(=O)c1ccccc1)c1ccco1 (stereo not given)	.	.	.	.	.	.
Cc1nc(SCC(=O)Nc2ccc(F)cc2)c(C#N)c(C)c1CC(=O)c1ccc(Br)cc1	.	.	.	.	.	.
CN1/C(=C/c2cccc[n+]2C)Sc2ccccc21	.	.	.	?	12µM	.
COc1ccccc1C1CC(=O)Nc2cc3c(cc21)OCCO3 (stereo not given)	.	.	.	.	.	.
CCOc1ccccc1N1CCN(Cc2cnc(-c3ccccc3)[nH]2)CC1	.	.	.	.	.	-94
Cc1ccc(C(C(=O)NC(C)(C)C)N(CC2CCCO2)C(=O)CCC(=O)Nc2ccccn2)cc1 (stereo not given)	.	48	.	.	.	.
O=C(O)CCc1ccc(-c2ccc(F)cc2)n1CC1CCCO1 (stereo not given)	.	.	.	.	.	.
CC(C)(C)c1ccc(OCCCN2CCCC2)cc1	.	.	.	.	.	.
O=C(Nc1ccccc1Cl)N1CCCN(c2nc(-c3ccccc3)ns2)CC1	.	.	.	.	.	.
COCCCNCCCCOc1ccc(Br)cc1Cl	.	.	.	.	.	.
Cc1sc2ncn(CC(=O)Nc3ccc(F)cc3Cl)c(=O)c2c1S(=O)(=O)N1CCN(c2ncccn2)CC1	/	.	/	/	/	/
CCc1ccc(-n2c(=O)c3c4c(sc3n(CC(=O)N3CCC(C)CC3)c2=O)CCC4)cc1	/	.	/	/	/	/
COc1cc(OC)nc(-n2ncc(Br)c(Br)c2=O)n1	.	.	.	.	.	-85.7
CN(c1cccc(NC(=O)c2ccc(Cl)c(S(=O)(=O)Nc3ccccc3)c2)c1)S(C)(=O)=O	.	52	.	.	.	.
CCC(=O)NC(c1ccc(Cl)cc1Cl)c1ccc2cccnc2c1O (stereo not given)	.	.	.	?	?	.
